About 14,000 (4.5%) of roughly 310,000 compounds showed an effect of 50% or more. Effects have a minus sign here. What follows is part of a selection rich in strong results, with near analogues and random picks from the rest.
Molecular target: human ether-à-go-go-related gene (hERG) potassium channel (human, UniProt Q12809)
Test: primary screen, population patch clamp on CHO cells stably expressing hERG; higher = less effect of the substance
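Further: peak tail current of the secondary pulse compared with the same well before compound.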

Sequence of human ether-à-go-go-related gene (hERG) potassium channel (Q12809 whole entry, looked up): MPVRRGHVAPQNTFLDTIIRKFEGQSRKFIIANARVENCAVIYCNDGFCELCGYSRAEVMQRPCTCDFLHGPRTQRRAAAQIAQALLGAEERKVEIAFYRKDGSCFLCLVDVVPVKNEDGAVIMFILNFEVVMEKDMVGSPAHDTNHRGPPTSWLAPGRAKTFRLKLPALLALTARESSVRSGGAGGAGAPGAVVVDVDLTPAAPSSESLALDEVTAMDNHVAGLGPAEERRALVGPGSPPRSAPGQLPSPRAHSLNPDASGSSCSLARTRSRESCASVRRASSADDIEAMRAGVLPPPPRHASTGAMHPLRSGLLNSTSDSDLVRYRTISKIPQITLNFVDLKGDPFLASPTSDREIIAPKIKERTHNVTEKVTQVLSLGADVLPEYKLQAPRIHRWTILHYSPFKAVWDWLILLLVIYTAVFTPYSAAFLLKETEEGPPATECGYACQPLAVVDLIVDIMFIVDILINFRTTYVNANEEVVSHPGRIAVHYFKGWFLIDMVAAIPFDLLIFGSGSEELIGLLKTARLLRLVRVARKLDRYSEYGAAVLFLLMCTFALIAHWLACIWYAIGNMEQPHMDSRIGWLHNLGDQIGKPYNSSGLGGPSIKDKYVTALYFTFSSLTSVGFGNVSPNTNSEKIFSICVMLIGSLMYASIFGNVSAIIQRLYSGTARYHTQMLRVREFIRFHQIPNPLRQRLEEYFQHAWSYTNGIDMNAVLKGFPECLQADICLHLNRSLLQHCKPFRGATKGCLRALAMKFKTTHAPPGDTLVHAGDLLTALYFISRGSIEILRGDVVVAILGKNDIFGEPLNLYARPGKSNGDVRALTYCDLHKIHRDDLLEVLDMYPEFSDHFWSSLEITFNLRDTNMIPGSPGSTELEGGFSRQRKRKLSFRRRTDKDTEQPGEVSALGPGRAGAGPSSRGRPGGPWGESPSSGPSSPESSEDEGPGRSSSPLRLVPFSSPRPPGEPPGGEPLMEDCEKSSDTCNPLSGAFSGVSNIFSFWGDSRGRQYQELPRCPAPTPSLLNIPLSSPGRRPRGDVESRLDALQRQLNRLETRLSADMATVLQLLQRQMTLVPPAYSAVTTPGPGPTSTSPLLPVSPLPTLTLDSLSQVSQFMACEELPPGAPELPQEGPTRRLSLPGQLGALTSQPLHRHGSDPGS

| SMILES | hERG current change (%, negative = inhibition) at 10uM |
| --- | --- |
| COc1ccc(/C=C(\NC(=O)c2ccc(C)cc2)C(=O)NCCCN2CCOCC2)cc1OC | 19.9% |
| CC(C)(C)c1ccc(OCCNC(=S)NC(=O)c2cccnc2)cc1 | -16.3% |
| COc1ccc(NC(=O)CC2C(=O)N(c3ccc(OC)cc3)C(=O)N2C(C)C)cc1 (centres unmarked) | -5.34% |
| COc1ccc(C2CC(c3ccccc3)Nc3nc(NC(=O)c4cccs4)nn32)cc1 (centres unmarked) | -52% |
| O=C(NCCCN1CCN(c2ccc(F)cc2)CC1)Nc1ccc([N+](=O)[O-])cc1 | -73.9% |
| CCOc1ccc(NC(=O)CSc2nnc(CNC(=O)c3ccco3)o2)cc1 | -10.2% |
| O=C(N/C(=C/c1cccs1)C(=O)N1CCCCCC1)c1ccccc1 | -21% |
| O=c1[nH]c2ccccc2nc1CCc1ccccc1 | 35.5% |
| C=CCN1CC(C(=O)N2CCC(Cc3ccc(Cl)cc3)(C(=O)OCC)CC2)CC1=O (centres unmarked) | -72.4% |
| N#C/C(=C/c1ccc(N2CCOCC2)c([N+](=O)[O-])c1)C(N)=O | -39.8% |
| C=CCn1c(SCC(=O)Nc2c(C)n(C)n(-c3ccccc3)c2=O)nc2sc(C)c(C)c2c1=O | -31.4% |
| Cc1ccc(N(CC(=O)N/N=C/c2cccnc2)S(=O)(=O)c2ccccc2)cc1 | -52% |
| CN1CCN(c2nc3c(c(=O)n(C)c(=O)n3C)n2Cc2cccc3ccccc23)CC1 | -5.1% |
| N#Cc1ccccc1OCC(=O)N(Cc1nnc(-c2ccccc2Cl)o1)C1CC1 | -48.7% |
| Cc1ccc2nc(C)cc(Nc3ccc([N+](=O)[O-])cc3)c2c1 | -14.4% |
| COc1ccc(NC(=O)NCCCN2CCCC2=O)cc1 | 4.11% |
| COc1ccc(CC(=O)Nc2ccc(-c3nnc(-c4ccc(C)cc4)o3)cc2)cc1 | 19.1% |
| O=C(Nc1nccs1)C1CCN(S(=O)(=O)c2ccccc2)CC1 | -14.1% |
| COc1ccc(/C=N/Nc2ncnc3sc(C)c(C)c23)cc1 | -8.19% |
| O=C(c1cccc(Cl)c1)N1CCC(c2nc3ccccc3[nH]2)CC1 | -38.2% |
| COc1cc2c(cc1OC)/C(=C/c1ccc(Cl)cc1)C(=O)OC2 | -36.4% |
| CCOC(=O)CNC(=O)Cn1cnc2sc(C)c(S(=O)(=O)N3CCOCC3)c2c1=O | 16.4% |
| COc1ccc(C(=O)NCc2cc(C)nc3ccccc23)cc1OC | -8.56% |

| SMILES | hERG current change (%, negative = inhibition) at 10uM |
| --- | --- |
| Cc1nc2ccc(NC(=O)CS(=O)(=O)c3ccc(F)cc3)cc2s1 | -7.44% |
| O=C(NCc1ccncc1)/C(=C\c1ccc(F)cc1)NC(=O)c1ccccc1 | -70.9% |
| Cc1c(C)n(C)c2ccc(C(=O)NCCCN3CCCCC3C)cc12 (centres unmarked) | -19.6% |
| CCN(CC)C(CNC(=O)CSc1nnnn1-c1ccc(C)c(C)c1)c1ccco1 (centres unmarked) | -54.5% |
| CCC(C)NC(=O)CSC1=Nc2ccccc2C2=NC(c3ccccc3)C(=O)N12 (centres unmarked) | -55.3% |
| CCN1CCN(S(=O)(=O)c2ccc(Cl)c(C(=O)N(C)Cc3cccc(Cl)c3Cl)c2)CC1 | -61.3% |
| CC(O)[C@H]1CNC(=O)C(=O)N1CCc1cccc(F)c1 (some centres unmarked) | 21% |
| CCN(CC(=O)NCc1cccs1)C(=O)CCCOc1ccc(C(C)(C)C)cc1 | -52.6% |
| CCCCC1=CC2=CC(=O)C(C)(OC(=O)CC)C(=O)C2=CN1CCc1ccc(Br)cc1 (centres unmarked) | -58.9% |
| CC1(C)CC2CC(C)(CN2S(=O)(=O)c2cccc(C(=O)OCC(N)=O)c2)C1 (centres unmarked) | -7.62% |
| O=C(Cn1cccc1C(=O)c1ccccc1)NCCN1CCOCC1 | -2.26% |
| C/C=C/c1ccc(OCCCCOc2ccc(OC)cc2)c(OC)c1 | -7.09% |
| COc1ccc(F)cc1C(=O)C1CCCN(C(=O)c2ccc(C(C)=O)s2)C1 (centres unmarked) | -4.71% |
| COc1ccc(CCNC(=O)CNCC2CCCO2)cc1OC.O=C(O)C(=O)O (centres unmarked) | 14.1% |
| O=C1CCc2cc(S(=O)(=O)N3CCC(C(=O)NC4CCCCCCC4)CC3)ccc2N1 | 10.8% |
| COc1ccc(-n2cc(-c3ccccc3)c3c(N4CCOCC4)ncnc32)cc1 | 22.5% |
| COc1ccccc1C(=O)NC1CC2CCC(C1)N2Cc1ccccc1 (centres unmarked) | -20.4% |
| CCN(CC)c1ccc(C=C2C(=O)OC3(CCCCC3)OC2=O)cc1 | 7.76% |
| CC1CCN(C(=O)CC(NC(=O)c2ccccc2Cl)c2ccccc2)CC1 (centres unmarked) | -15.7% |
| COc1ccc(-c2[nH]ncc2CN2C[C@@H]3CCC[C@H]2C3)c(F)c1 | 8.16% |
| CCCCn1c(NS(=O)(=O)c2ccccc2)c(C(=O)OCC)c2nc3ccccc3nc21 | -23.9% |
| CCOc1ccccc1Nc1ccnc2cc(Cl)ccc12 | -57.2% |
| FC(F)(F)C1CCCN(c2nsc3ccccc23)C1 (centres unmarked) | 19.1% |

| SMILES | hERG current change (%, negative = inhibition) at 10uM |
| --- | --- |
| CCCOc1ccc(C(=O)CCN2CCCCC2)cc1.Cl | -31.6% |
| N#Cc1ccccc1OCC(=O)Nc1ccc2c(c1)OCCCO2 | 3.08% |
| O=S1(=O)N=C(N2CCN(c3ccc(F)cc3)CC2)c2ccccc21 | -8.87% |
| CCN(CC)C(=O)COc1ccc(Br)cc1Cl | -11.8% |
| Cc1ccc(-n2[nH]c(C)c(/C=N/Nc3ccc([N+](=O)[O-])cc3[N+](=O)[O-])c2=O)cc1 | 23.9% |
| COc1ccccc1/C=C/CN1CCN(Cc2ccc(C)o2)C(CCO)C1 (centres unmarked) | -12% |
| CC(C)CCNc1nc(N)c([N+](=O)[O-])c(N2CCCCCC2)n1 | 12.1% |
| Cc1cc(C)c(C(=O)C(C)OC(=O)Cn2cnc3c2c(=O)n(C)c(=O)n3C)cc1C (centres unmarked) | -17.6% |
| CC/C(=N\O)c1ccc(OC)c(OC)c1 | 21.1% |
| COc1cccc(C(=O)C2CCCN(Cc3ccc(OC)c(Cn4cncn4)c3)C2)c1 (centres unmarked) | -58.6% |
| O=C(CCCN1C(=O)c2ccccc2C1=O)NCCCn1ccnc1 | 13.4% |
| COc1ccc(S(=O)(=O)N2CCN(C(=S)Nc3ccc(S(N)(=O)=O)cc3)CC2)cc1 | 15.7% |
| Cc1ccnc(NS(=O)(=O)c2ccc(NS(=O)(=O)Cc3ccccc3)cc2)n1 | 9.43% |
| CN(C)C(/C=C/Nc1ccc(F)cc1)=C(C#N)C#N | -8.47% |
| COc1ccc(NC(=O)N[C@@H](CCSC)C(=O)O)cc1OC | -0.994% |
| Cc1cccc(OCCCC(=O)NNC(=O)c2ccc(F)cc2)c1 | -7.21% |
| Cc1ccc(OCCCCN2CCCCC2)c(Br)c1.O=C(O)C(=O)O | -62.6% |
| O=C(Nc1ccc(S(=O)(=O)Nc2ncccn2)cc1)C12CC3CC(CC(C3)C1)C2 | 13.4% |
| COc1ccc(N(CC(=O)NCc2cccnc2)S(=O)(=O)c2c(C)nn(C)c2C)cc1 | 3.1% |
| Cn1c(SCc2ccc(Br)cc2)nc2c(c1=O)SCC2 | -18.6% |
| CC(C)NC(=O)c1sc2c(c1C(=O)Nc1cccnc1)CCCC2 | -69.7% |
| COc1ccc(CN2CCN(C(=O)c3cccc4ccccc34)CC2)c(OC)c1OC.O=C(O)C(=O)O | 11.9% |
| CCCC(=O)Nc1ccc2c(c1)nc(CN1CCCCC1)n2C | 2.55% |

| SMILES | hERG current change (%, negative = inhibition) at 10uM |
| --- | --- |
| Cc1ccccc1-n1nnnc1SCc1cc(=O)n2ccsc2n1 | -25.6% |
| CCn1cc(C(=O)O)c(=O)c2cnc(N3CCN(C(=S)Nc4ccccc4Cl)CC3)nc21 | -4.66% |
| O=C1c2ccccc2C(=O)N1CCCn1ccnc1 | 17.1% |
| CN1CCN(S(=O)(=O)c2cccc(C(=O)Nc3cccc(S(N)(=O)=O)c3)c2)CC1 | 12.8% |
| O=C(c1ccc(Sc2ccc(F)cc2)c([N+](=O)[O-])c1)N1CCOCC1 | -18.5% |
| O=C(NCCO)c1cc([N+](=O)[O-])cc2c1C=Cc1ccccc1O2 | -31.4% |
| O=C(NC1CCCCC1)C(c1cccs1)N(C(=O)Cc1c[nH]c2ccccc12)c1ccc(F)cc1 (centres unmarked) | 14.7% |
| Cc1nc(CCNC(=O)COc2ccccc2)cs1 | 17.2% |
| COc1ccc(C2C(C#N)=C(C)NC3=C2C(=O)CC(C)(C)C3)c(OC)c1 (centres unmarked) | -6.3% |
| Cc1cccc(-c2ccc3ncnc(NCc4cccs4)c3c2)c1 | -8.55% |
| Brc1ccc(CN2CCCCCC2)cc1 | -30.3% |
| Cc1ccc(F)c(NC(=O)c2c(-c3ccccc3)noc2C)c1 | 7.17% |
| O=C(COc1ccc(S(=O)(=O)NC2CCCCC2)cc1)NCCC1=CCCCC1 | 2.33% |
| Cc1ccc(Nc2nc(-c3c(C)nc4ncccn34)cs2)cc1 | -10.4% |
| CCOC(=O)c1[nH]ncc1[C@@H]1C[C@H]2CN(Cc3cccc(Cl)c3)C(=O)[C@]23CCCN13 | -27.4% |
| CC(=O)c1cc(CC=C(C)C)c(O)cc1O | -3.51% |
| COc1ccc(CN(Cc2ccccn2)S(=O)(=O)c2ccc(-n3cnnn3)c(OC)c2)cc1 | -47.2% |
| COc1ccc(N(C2CSC2)S(=O)(=O)c2ccccc2)cc1 | 8.52% |
| Cc1cccc(OCC(=O)N2CCN(Cc3ccc4c(c3)OCO4)CC2)c1.O=C(O)C(=O)O | -16.7% |
| O=C(c1cc(-c2ccc(Cl)cc2)n(-c2ccc(Cl)c(Cl)c2)n1)N1CCOCC1 | -57% |
